Laboratory results: PubChem BioAssay (NCI)
This is part of a sample that, as a whole, favours compounds with a hit. Of some 83,000 tested, about 20% had one in any assay.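 The endpoint reported here, percent growth, reads 100 for growth as untreated, 0 for no net growth and -100 for all cells dead.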 A number with no mark means an inactive call. Active and inactive are the calls of the source. The calls were made as follows: active = growth percent below 10; inactive = the rest.

Assays:
Assay in all cases: NCI-60 one-dose screen, 48 h (100 = growth as untreated, 0 = no growth, -100 = all killed)
Conditions in all cases: 10 µM unless noted
HCT-15 colon = test system: HCT-15 colon
HT29 colon = test system: HT29 colon
SNB-75 CNS = test system: SNB-75 CNS
SNB-19 CNS = test system: SNB-19 CNS
U251 CNS = test system: U251 CNS
PC-3 prostate = test system: PC-3 prostate
SK-MEL-5 melanoma = test system: SK-MEL-5 melanoma
UACC-62 melanoma = test system: UACC-62 melanoma
LOX IMVI melanoma = test system: LOX IMVI melanoma
SK-MEL-28 melanoma = test system: SK-MEL-28 melanoma
SK-MEL-2 melanoma = test system: SK-MEL-2 melanoma
EKVX NSCLC = test system: EKVX NSCLC
SN12C renal = test system: SN12C renal
UO-31 renal = test system: UO-31 renal
TK-10 renal = test system: TK-10 renal
ACHN renal = test system: ACHN renal
CAKI-1 renal = test system: CAKI-1 renal
A498 renal = test system: A498 renal
CCRF-CEM leukemia = test system: CCRF-CEM leukemia
MOLT-4 leukemia = test system: MOLT-4 leukemia

Structure (SMILES) | growth (HCT-15 colon) | growth (HT29 colon) | growth (SNB-75 CNS) | growth (SNB-19 CNS) | growth (U251 CNS) | growth (PC-3 prostate) | growth (SK-MEL-5 melanoma) | growth (UACC-62 melanoma) | growth (LOX IMVI melanoma) | growth (SK-MEL-28 melanoma) | growth (SK-MEL-2 melanoma) | growth (EKVX NSCLC) | growth (SN12C renal) | growth (UO-31 renal) | growth (TK-10 renal) | growth (ACHN renal) | growth (CAKI-1 renal) | growth (A498 renal) | growth (CCRF-CEM leukemia) | growth (MOLT-4 leukemia)
CN1CC(c2ccccc2)C(C(=O)c2ccc(Br)cc2)C12C(=O)Nc1ccccc12 (stereo not given) | 95.7% | 87.2% | 96.1% | 89.9% | 94.1% | 70.7% | 99% | 78.4% | 97.3% | 114% | 99.2% | 91.8% | 94.5% | 65.9% | 109% | 100% | 63.2% | 105% | 102% | 92.1%
[2H]C([2H])([2H])Oc1ccc(/C=C/C(=O)/C=C(/C=C/c2ccc(OC([2H])([2H])[2H])c(OC([2H])([2H])[2H])c2OC([2H])([2H])[2H])OB(F)F)c(OC([2H])([2H])[2H])c1OC([2H])([2H])[2H] | 39.6% | 38.5% | 57.1% | 83% | 47.7% | 67.6% | 92.4% | 56.5% | 13.2% | 73.3% | 94.9% | 88.7% | 56.7% | 38.8% | 74.2% | 14.4% | 48.6% | 107% | -2.51% (active) | 23.8%
O=C1CCC(C(=O)N/N=C/c2ccc([N+](=O)[O-])cc2)N1 (stereo not given) | 98.9% | 104% | 75.4% | 99.9% | 102% | 95.3% | 104% | 100% | 91.9% | 111% | 102% | 102% | 103% | 83.4% | 93% | 101% | 93% | 106% | 97% | 102%
C#Cc1cccc(Nc2nc(Cl)nc3cc(NC(=O)CCl)ccc23)c1 | -77.7% (active) | -37.8% (active) | -97.5% (active) | -77.1% (active) | -81.8% (active) | -85.6% (active) | -90.9% (active) | -80.5% (active) | -77.3% (active) | -94.4% (active) | -75.9% (active) | -76.5% (active) | -70.7% (active) | -96% (active) | -96.3% (active) | -98% (active) | -96.9% (active) | 59.6% | -17.4% (active) | -24.9% (active)
COc1cc(-c2ccc(-c3ccc(C(=N)N)s3)s2)cc(OC)c1OC | 13.6% | 4.42% (active) | 75.5% | 47.6% | 1.13% (active) | 47.1% | 23.2% | 81.3% | -63.3% (active) | 7.05% (active) | 70% | 74.4% | 60% | 67.1% | 82.8% | 2.6% (active) | 41.7% | 84.5% | -7.27% (active) | 4.68% (active)
C#CCOc1cccc(-c2ncnc3cc(NC(=O)CCl)ccc23)c1 | -32.9% (active) | -70.7% (active) | 18% | 7.8% (active) | -93.7% (active) | -15.9% (active) | -86% (active) | -41.7% (active) | -83.7% (active) | 20.2% | -4.29% (active) | 11% | -65.8% (active) | -93.7% (active) | 11.8% | -99.6% (active) | -94.4% (active) | 59.4% | -15.6% (active) | -6.64% (active)
Oc1ccc(C2OCCO2)c2cccnc12 | 32% | 78.3% | 80.6% | 64.4% | 27.4% | 32% | 48.4% | 51.4% | 38.4% | 63.4% | 70.4% | 78.4% | 49.1% | 45% | 95.5% | 67.5% | 105% | 88.2% | 13.5% | 20.5%
CS(=O)(=O)c1ccc(/C(=N/NC(N)=S)c2ccc(F)cc2)cc1 | 98.4% | 107% | 93.1% | 99.9% | 107% | 103% | 102% | 101% | 101% | 114% | 112% | 92.5% | 96.5% | 71.1% | 115% | 100% | 94.7% | 82.2% | 92.9% | 103%
C#CCOc1ccc(C2=NN(CCCC)C3N=C(Cl)c4ncn(CCCC)c4N23)cc1OCC#C (stereo not given) | 88.9% | 96.9% | 83.3% | 94.6% | 79.6% | 63.6% | 89.7% | 69.6% | 85.8% | 93.6% | 101% | 85.2% | 91.4% | 62.5% | 97.8% | 87.4% | 74.3% | 73% | 78.2% | 65.3%
Cn1cc(-c2csc(-c3cn(C)c4ccc(F)cc34)n2)c2cnccc21 | -46.4% (active) | -66.8% (active) | -73% (active) | 3.63% (active) | -89.5% (active) | 10.5% | -94.1% (active) | -69.4% (active) | -90% (active) | -95.9% (active) | 88.9% | -13.1% (active) | -29.9% (active) | -69.7% (active) | -20.2% (active) | -89.6% (active) | -43.9% (active) | 78.3% | -11.6% (active) | -36.1% (active)
C=C(C)[C@@H]1CC[C@]2(C#N)CC[C@]3(C)[C@H](CC[C@@H]4[C@@]5(C)CCCNC(C)(C)[C@@H]5CC[C@]43C)[C@@H]12 | 23% | 9.37% (active) | 83.9% | 78.6% | 16.7% | 68.7% | 86.4% | 88.6% | -44.3% (active) | 97.3% | 110% | 68.9% | 60.3% | 71.8% | 118% | 94.6% | 62.2% | 82.4% | 50.6% | 40%
CC1(C)CC(=O)C2=C(C1)OC(C(=O)c1ccccc1)C2c1cccc(Oc2ccccc2)c1 (stereo not given) | 45.6% | 43.1% | 40.7% | 60.8% | 40.8% | 24% | 36.3% | 35.9% | 37% | 74.4% | 25% | 36.4% | 38.7% | 15.6% | 63.8% | 32.7% | 41.6% | 49.6% | 34.5% | 12.2%
CO[C@]12C=C/C(=C(/C(=O)OCc3cccnc3)C(=O)CCCCCCCC[C@]3(OC)C=C/C(=C(/C(=O)OCc4cccnc4)C(=O)CCCCCCCC1)O3)O2 | -78.5% (active) | -32.3% (active) | -79.6% (active) | -90.5% (active) | -64.2% (active) | -51.6% (active) | -92.9% (active) | -82.5% (active) | -82.3% (active) | -86.3% (active) | -44.8% (active) | -53.8% (active) | -46.1% (active) | -40.7% (active) | -13.8% (active) | -73.6% (active) | -29.7% (active) | -88.4% (active) | -23.2% (active) | -13.1% (active)
Cc1ccc(S(=O)(=O)N(CCC(=O)O)c2ccccc2)cc1 | 102% | 110% | 118% | 109% | 102% | 101% | 112% | 104% | 97.3% | 119% | 109% | 108% | 109% | 106% | 119% | 106% | 93.9% | 81.3% | 94.4% | 106%
O=C1NCCN1/N=C/c1c(Cl)n(Cc2ccc(Cl)cc2)c2ccccc12 | 93.3% | 111% | 94.4% | 107% | 75.5% | 89% | 68% | 53.5% | 72.7% | 112% | 91.7% | 88.9% | 85.8% | 72.4% | 90.8% | 94.4% | -18.9% (active) | -85.5% (active) | 89% | 65.6%
